Measurements as given in PubChem BioAssay AID717 (Columbia University Molecular Screening Center, 2007).
The whole screen tested about 91,000 compounds, of which about 40 (0.04%) were called active. Rule as the data show it: active = activation above about 37%; inactive = the rest. Only a sample is shown.

These compounds were tested against Bifunctional epoxide hydrolase 2 (Homo sapiens) (UniProt P34913) (assay: sEH enzyme activity enhancers – biochemical, human sEH, primary screen (AID 717)). Settings: purified human sEH enzymatic activity, activator screen; at 2 µM; active compounds read high.
Bifunctional epoxide hydrolase 2 (Homo sapiens), sequence (P34913 whole entry, looked up): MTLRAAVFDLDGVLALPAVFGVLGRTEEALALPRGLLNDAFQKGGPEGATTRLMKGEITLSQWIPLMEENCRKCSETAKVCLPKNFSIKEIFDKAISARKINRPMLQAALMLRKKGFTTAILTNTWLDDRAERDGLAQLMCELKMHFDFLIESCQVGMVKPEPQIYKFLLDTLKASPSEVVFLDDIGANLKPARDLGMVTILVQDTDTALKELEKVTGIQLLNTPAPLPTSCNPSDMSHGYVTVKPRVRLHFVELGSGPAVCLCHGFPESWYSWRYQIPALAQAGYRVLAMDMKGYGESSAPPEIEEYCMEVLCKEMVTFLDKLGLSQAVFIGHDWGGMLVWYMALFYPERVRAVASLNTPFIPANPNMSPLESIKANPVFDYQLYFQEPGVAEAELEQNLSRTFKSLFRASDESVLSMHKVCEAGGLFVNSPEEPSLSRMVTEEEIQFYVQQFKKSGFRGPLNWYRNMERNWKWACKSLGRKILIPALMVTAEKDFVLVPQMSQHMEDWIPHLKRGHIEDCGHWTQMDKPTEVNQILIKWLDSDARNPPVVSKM

activation, inactive:
COc1ccc(C)cc1NC(=O)CCC(=O)Nc1nnc(C(F)(F)F)s1 -15.1%
Cc1nnsc1S(=O)(=O)Cc1ccccc1Cl -3.8%
CCCCNC(=O)c1onc(CSc2cccc(OC)c2)c1C(=O)O 11.8%
CS(=O)(=O)N1CCN(c2ccc(C(=O)NC3C4CC5CC(C4)CC3C5)cc2[N+](=O)[O-])CC1 (stereo unspecified) 8.8%
C(=N/N1CCN(c2ccccc2)CC1)/c1cccs1 4.8%
COCCCNC(NC(=O)c1ccc(C)cc1)C(Cl)(Cl)Cl (stereo unspecified) 18.3%
CCOC(=O)C1=C(CN2CCc3ccccc32)NC(=O)NC1c1cc(C)ccc1C (stereo unspecified) 7.8%
Nc1ccc(-c2sc(N)nc2-c2ccccc2)cc1 10.7%
COCC(C)NC(=O)c1ccc(-n2nc(C(F)(F)F)cc2-c2cccs2)cc1 (stereo unspecified) 3.4%
CC(=O)c1cn(CCCCCCCCCCn2cc(C(C)=O)c(=O)[nH]c2=O)c(=O)[nH]c1=O 3.2%
Cc1csc(=NC(=O)c2ccccc2)n1CCO 7.3%
CCc1ccc(C(=O)CSc2nnc(C)c(=O)[nH]2)cc1 -0.4%
CCCn1nnnc1NC(=O)COc1ccc(Cl)cc1C 36.8%
COc1ccccc1CNC(=O)c1ccc(SC)cc1OC 1%
Cc1nn(C)cc1/C=C1\CCC/C(=C\c2cn(C)nc2C)C1=O 11.7%
CCN(CC)c1nc(-c2ccccc2)cc(C(F)(F)F)c1C#N 30.7%
Nc1c(-c2cccc(Cl)c2)cnn1-c1cccc([N+](=O)[O-])c1 0.1%
O=c1c2ccccc2c(-c2ccc(Br)cc2)nn1Cc1ccccc1 -4.3%
O=C(COC(=O)c1ccccc1NC(=O)c1ccco1)Nc1ccc2c(c1)OC(F)(F)O2 -28.9%
CCCCNCc1ccc(SC)cc1 -8.5%
NC(=O)N1CCCC1C(=O)Nc1ccc(Cl)c(Cl)c1 (stereo unspecified) -4.5%
CCCCNC(=O)CSc1nc2ccc(NC(=O)CSc3nnc(COc4ccccc4C)n3C)cc2s1 -88.3%
Cc1cc(C(=O)OCC(=O)Nc2ccc(F)c(F)c2)c(C)o1 -9.4%
COc1ccc(CCNC(=S)NC(=O)/C=C/c2ccc(C)cc2)cc1OC 3.7%
CC1=NN(Cc2ccccc2)C(=O)/C1=C/c1ccc(N(C)C)cc1 4.2%
CCn1cc(C(=O)N/N=C(/C)c2ccc(F)cc2)c(=O)c2cc(F)c(N3CCCC3)cc21 11.6%
COc1ccc(NS(=O)(=O)c2ccc(NC(=S)NC(=O)CC(C)C)cc2)cc1 1.9%
O=C(NCCCN1CCOCC1)c1cc2c(s1)CCC2 -5.4%
O=C(CN1C(=O)NC(Cc2ccccc2)(Cc2ccccc2)C1=O)NCC1CCCCC1 11.9%
O=C(OCN1C(=O)c2ccccc2C1=O)/C(=C\c1ccco1)NC(=O)c1ccccc1 -78.7%
COC(=O)CNC(=O)c1ccccc1[N+](=O)[O-] 18.9%
CCOc1ccc(C(CCc2ccccc2)NC(=O)c2ccc(OC)c(OC)c2)cc1OCC (stereo unspecified) 23.3%
CC(CNc1ccc([N+](=O)[O-])cc1)NC(=O)c1ccccc1Br (stereo unspecified) 5%
C=CCn1c(-c2ccc(Cl)cc2)ccc(C#N)c1=O 2.9%
COc1ccc2c(c1)SC(C)CC2=O (stereo unspecified) 13.9%
CC1(C)CC(=O)C(C=NCCN2CCN(C(=S)Nc3cccc(Cl)c3)CC2)=C(O)C1 -11.3%
Cc1ccc(-c2csc(N(Cc3ccco3)C(=O)c3cccs3)n2)cc1 11.6%
CCOC(=O)NNC(=O)c1ccc(Cl)cc1 0.5%
CC(Oc1ccc(Cl)cc1Cl)C(=O)/C=C/N(C)C (stereo unspecified) -10%
COc1ccc(/C=N/Nc2nc3ccccc3c(=O)[nH]2)cc1 10%
O=[N+]([O-])c1ccc(NCCCN2CCOCC2)c(Cl)c1 -17.1%
Clc1ccc(-n2nnnc2CN2CCCCC2)cc1Cl -4%
C=CCOC(=O)C1=C(C)NC(C)=C(C(=O)OCC=C)C1c1cccs1 8.4%
COc1ccc(-c2cc(C(=O)n3cnc4ccccc43)c3ccccc3n2)cc1 11.7%
COc1cc(C(=O)N2CCN(C/C=C/c3ccccc3)CC2)cc(OC)c1C 11.7%
CCCCNC(=S)NNC(=O)c1cc(C)on1 -1.6%
CN(CC#CCC(c1ccccc1)c1ccccc1)C(C)(C)C -4.2%
CC(C)(C)c1cc2cccnc2n1Cc1ccccc1 -9.8%
COc1cc(C2C(C(=O)OCCC#N)=C(C)NC3=C2S(=O)(=O)c2ccccc23)cc(OC)c1OC (stereo unspecified) -9%
c1ccc(CSc2ncnc3c2sc2nc(N4CCOCC4)c4c(c23)CCCC4)cc1 -8.4%
c1cnc(Nc2nc(-c3ccc4ccccc4c3)cs2)nc1 9.6%
c1ccc2c(CSCc3nc4ccccc4[nH]3)cccc2c1 -10.8%
CCOC(=O)c1c(NC(=O)c2ccc(N3CCOCC3)c([N+](=O)[O-])c2)sc(C)c1C -11.3%
O=C(CN1CCN(S(=O)(=O)c2ccc(Cl)s2)CC1)NCc1ccc(Cl)cc1 0.3%
COc1ccc(C(=S)Nc2ccccc2)cc1 -3.8%
Cc1nn(-c2ccccc2)c(Cl)c1C(=O)Nc1ccccc1 2%
O=C(CNC(=O)c1cc2c(s1)CCC2)Nc1ccccc1Br -12.2%
CCNC(=S)N1CCN(C(=O)c2ccco2)CC1 1%
COc1cc(/C=N/O)cc(Br)c1OS(=O)(=O)c1ccc(C)cc1 12.9%
CCOC(=O)COc1cc(OCC(=O)OCC)c2c(=O)cc(-c3ccccc3)oc2c1 15.3%
Cc1ccc(C(=O)NNC(=O)OC(C)(C)C)c(Cl)c1 2%
Cc1ccc(NC(=S)N/N=C2/CCCc3c(C)cc(C)cc32)cc1 9.9%
O=C(CCC(=O)OCc1cccc(C(=O)Oc2ccccc2)c1)Nc1cccc2ccccc12 -9.6%
O=C(CSCc1c(Cl)cccc1Cl)NN1C(=O)c2ccccc2C1=O -21.2%
Cc1ccc(N2C(=O)C(Cc3ccccc3)NC2=S)cc1 (stereo unspecified) -3.9%
COc1ccc(NC(=O)CSc2nc(N)c(-c3ccccc3)c(=O)[nH]2)cc1 -3.7%
Cc1nn(C)c(Oc2ccccc2)c1[N+](=O)[O-] -3%
O=C(CSc1ccc(/C=N/NC(=O)c2cccc(F)c2)o1)Nc1ccccc1 -79%
CCOc1c2ccc(C(=O)NCc3ccc(OC(F)(F)F)cc3)cc2nn1C -0.5%
CC1=NN(C(=O)c2ccccc2Br)C(O)(c2cccnc2)C1 (stereo unspecified) -13.7%
Cc1nn(-c2ccccn2)c2c1C(c1ccncc1)C1=C(CC(C)(C)CC1=O)N2 (stereo unspecified) 3.8%
Cc1ccc(Oc2ccc3c(c2)C(=O)N(c2cccc4cccnc24)C3=O)cc1 -10.3%
Cc1cc(C)c2c(-n3cccc3)c(C(=O)NNS(=O)(=O)c3ccc(F)cc3)sc2n1 11.1%
Cc1nn(C)cc1C(=O)NNC(=S)Nc1ccc(Cl)cc1 -12.9%
O=C(NC1=NCCS1)[C@H](Cc1ccccc1)N1C(=O)c2ccccc2C1=O -7.6%
CCCCNC(=O)CCn1c(=S)[nH]c2cc3c(cc2c1=O)OCO3 -13.6%
O=C(c1cccc(F)c1)N1CCN(c2ccc([N+](=O)[O-])c(N3CCCCC3)c2)CC1 -8.2%
COc1ccc(N(CC(=O)N/N=C/c2cccc3c2OCCO3)S(=O)(=O)c2ccc(NC(C)=O)cc2)cc1 5.2%
COc1ccccc1-c1n[nH]c2c1[C@H](C)CC[C@H]2C(C)C 15.1%
COc1cccc2c1OCC(C(=O)NCc1ccc(Cl)cc1Cl)=C2 -78.6%
COc1ccc([N+](=O)[O-])cc1NC(=O)CCc1ccccc1 -7.7%
CCn1c2ccccc2c2cc(NC(=O)C/C(C)=N/NC(=O)c3ccccc3N)ccc21 -2.8%
COc1ccccc1CSc1nc2ccccc2[nH]1 2.2%
O=C(CNC(=O)c1ccccc1)NCC(=O)OCc1ccc(Cl)cc1 5.3%
c1ccc(-n2nnnc2NC2CCCCCC2)cc1 12.5%
COc1ccc(C(=O)NC(=S)Nc2ccccc2N2CCN(S(C)(=O)=O)CC2)cc1OC -12%
Cc1nnc(NC(=O)CSc2nc(C3CCCCC3)nc3ccccc23)s1 1.6%
Cc1c(C(=O)OC(C)C)sc(NC(=O)c2cccnc2)c1C#N -4.7%
Cc1ccc(NC(=S)Nc2ncccc2C)c(C)c1 -5.2%
CCOC(=O)C1CN(S(=O)(=O)c2ccc(F)cc2)C1 6.7%
CCCC(=O)NC(Nc1ccccc1OC)C(Cl)(Cl)Cl (stereo unspecified) -3.9%
CC(C)C(=O)OCC(=O)Nc1ccc2c(c1)CCC2 -1.7%
Cc1ccc(S(=O)(=O)N(CC(=O)N/N=C/c2ccc(F)cc2)c2cccc3cccnc23)cc1 6.1%
N#Cc1c(C(F)(F)F)cc(-c2ccccc2)nc1SCC(=O)N1CCOCC1 0.7%
N#C/C(=C1/CCCN1)c1ccccn1 -2.3%
Cc1cc(C)cc(OCC(=O)NNC(=O)c2cc3ccccc3oc2=O)c1 2%
